{"source": "PubChem BioAssay AID372", "about": "(MTDP, 2006)", "note": "The campaign covered roughly 100,000 compounds. About 770 (0.77%) were called active. The sample holds actives, similar compounds and a random draw of the others, so the mix is not that of the screen. Rule as the data show it: active = inhibition above about 50%; inactive = the rest.", "data": [{"target": "Gag-Pol polyprotein (Human immunodeficiency virus type 1 group M subtype B (isolate HXB2)) (UniProt P04585)", "test": "RNase H inhibition, HIV 1 Gag Pol polyprotein, FRET biochemical assay, screening (AID 372)", "settings": "HIV-1 RT RNase H, FRET RNA/DNA substrate fluorescence; at 10 µM; active compounds read high", "values": [{"smiles": "Cc1c(NC(=O)c2cc([N+](=O)[O-])ccc2Cl)cccc1-c1nc2ccccc2s1", "inhibition": "6% (inactive)"}, {"smiles": "COCCNC(=O)COc1ccc(Cl)cc1Br", "inhibition": "14% (inactive)"}, {"smiles": "COc1ccc(/C=C2\\SC(=S)N(C3CCCCC3)C2=O)cc1O", "inhibition": "5% (inactive)"}, {"smiles": "COc1ccc(/C(O)=C2/C(=O)C(=O)N(CCCCCC(=O)O)C2c2ccc([N+](=O)[O-])cc2)cc1", "note": "(centres undefined)", "inhibition": "6% (inactive)"}, {"smiles": "CCOc1ccc(/C=N/NC(=O)c2cc(-c3ccc4ccccc4c3)n[nH]2)cc1", "inhibition": "14% (inactive)"}, {"smiles": "CCOc1cc(/C=C(\\C#N)c2nc3ccccc3s2)ccc1O", "inhibition": "16% (inactive)"}, {"smiles": "COc1ccc(C(=O)NC(=S)Nc2ccc3oc(-c4ccc(OC)c(Cl)c4)nc3c2)cc1", "inhibition": "20% (inactive)"}, {"smiles": "CCOc1cc(/C=C2\\SC(=S)N(c3ccc(F)cc3)C2=O)ccc1O", "inhibition": "18% (inactive)"}, {"smiles": "Cc1ccc2nc(-c3ccc(C)c(NC(=O)/C=C/c4cccc([N+](=O)[O-])c4)c3)oc2c1", "inhibition": "40% (inactive)"}, {"smiles": "Cc1ccc(-c2n[nH]c(=S)n2/N=C/c2ccc(O)cc2O)cc1", "inhibition": "8% (inactive)"}, {"smiles": "CCC(=O)c1cc(Cl)ccc1NC(=O)c1ccc(Br)cc1", "inhibition": "10% (inactive)"}, {"smiles": "COc1cccc(COc2cc3oc(=O)c4c(c3cc2Cl)CCCC4)c1", "inhibition": "12% (inactive)"}, {"smiles": "O=C(NC(=S)Nc1ccc(-c2nc3cc(Cl)ccc3o2)cc1)c1ccc(F)cc1", "inhibition": "8% (inactive)"}, {"smiles": "O=C1NN(c2ccc(I)cc2)C(=O)/C1=C\\c1ccc(F)cc1", "inhibition": "0% (inactive)"}, {"smiles": "COc1cccc(N2C(=O)/C(=C/c3ccc(O)c(O)c3)SC2=S)c1", "inhibition": "75% (active)"}, {"smiles": "COc1cc(/C=C2\\SC(=S)NC2=O)cc(Cl)c1OS(=O)(=O)c1ccccc1", "inhibition": "11% (inactive)"}, {"smiles": "O=C(Cn1cc(/C=C2/C(=O)NC(=S)N(c3cccc(Cl)c3)C2=O)c2ccccc21)Nc1ccccc1", "inhibition": "55% (active)"}, {"smiles": "CCOc1ccc(C(=O)NC(=S)Nc2ccc(Cl)c(-c3nc4ccc(C)cc4o3)c2)cc1Cl", "inhibition": "18% (inactive)"}, {"smiles": "CC(=O)c1cccc(NC(=O)CC2S/C(=N\\N=C(/C)c3ccc(Cl)cc3)NC2=O)c1", "note": "(centres undefined)", "inhibition": "13% (inactive)"}, {"smiles": "COc1cc(/C=C2\\SC(=S)N(NC(=O)c3ccc(Br)cc3)C2=O)ccc1O", "inhibition": "23% (inactive)"}, {"smiles": "Cc1ccc(C(C)C)c(OCC(=O)Nc2cccc(Cl)c2C)c1", "inhibition": "15% (inactive)"}, {"smiles": "COc1ccccc1-c1c(C(F)(F)F)oc2c(CN(C)C)c(O)ccc2c1=O", "inhibition": "24% (inactive)"}, {"smiles": "COc1ccc2oc(=O)c(-c3csc(Nc4ccc(Cl)cc4)n3)cc2c1", "inhibition": "57% (active)"}, {"smiles": "O=C(Nc1nnc(CSCc2ccccc2Cl)s1)Nc1ccc(Cl)cc1Cl", "inhibition": "46% (inactive)"}, {"smiles": "COc1cccc2c1NC(c1ccc([N+](=O)[O-])cc1)C1CC=CC21", "note": "(centres undefined)", "inhibition": "51% (active)"}, {"smiles": "O=C(c1c(F)cccc1F)N1CCN(c2cc(N3CCCC3)c(F)cc2[N+](=O)[O-])CC1", "inhibition": "11% (inactive)"}, {"smiles": "CCc1ccc(C=Nn2c(-c3ccc(Cl)cc3)n[nH]c2=S)cc1", "inhibition": "3% (inactive)"}, {"smiles": "COc1ccc(Cc2nc3ccccc3c(=O)n2/N=C/c2cccs2)cc1OC", "inhibition": "23% (inactive)"}, {"smiles": "O=C(c1ccccc1)c1ccc2[nH]c(=O)[nH]c2c1", "inhibition": "0% (inactive)"}, {"smiles": "CCN(CC)c1ccc(N2C(=O)/C(=C\\c3ccc(C)o3)SC2=S)cc1", "inhibition": "3% (inactive)"}, {"smiles": "CCOC(=O)C1=C(C)N=c2s/c(=C\\c3ccc(-c4ccc(Cl)c(Cl)c4)o3)c(=O)n2C1c1ccc(OC)c(OC)c1", "note": "(centres undefined)", "inhibition": "9% (inactive)"}, {"smiles": "Cc1ccc(-c2nc3ccccc3o2)cc1NC(=O)COc1ccccc1", "inhibition": "8% (inactive)"}, {"smiles": "Cc1oc2c(O)c(O)ccc2c(=O)c1-c1ccccc1Cl", "inhibition": "52% (active)"}, {"smiles": "COc1ccccc1N1CCN(C(=O)Cc2ccc(Cl)cc2)CC1", "inhibition": "5% (inactive)"}, {"smiles": "Cc1ccc(N=Cc2ccco2)c(C)c1", "inhibition": "29% (inactive)"}, {"smiles": "Cc1nc(-c2ccccc2)sc1C(=O)Nc1ccc(Br)cc1", "inhibition": "15% (inactive)"}, {"smiles": "Cc1cc(=O)[nH]c(N/N=C/c2ccc(O)cc2)n1", "inhibition": "2% (inactive)"}, {"smiles": "O=C(NC(=S)Nc1cccc(-c2nc3cc(Cl)cc(Cl)c3o2)c1)c1ccc(Cl)cc1", "inhibition": "11% (inactive)"}, {"smiles": "Cc1nc2sccn2c1-c1csc(Nc2ccc([N+](=O)[O-])cc2)n1", "inhibition": "69% (active)"}, {"smiles": "O=C(Nc1ccc2nn(-c3ccccc3)nc2c1)c1ccc(Cl)c([N+](=O)[O-])c1", "inhibition": "21% (inactive)"}, {"smiles": "COc1ccc(-c2nc3cc(NC(=O)COc4ccc([N+](=O)[O-])cc4)ccc3o2)cc1", "inhibition": "55% (active)"}, {"smiles": "CC(=O)C(=Nc1ccc(C)cc1C)NNc1ccc(Cl)c(C(N)=O)c1", "inhibition": "11% (inactive)"}, {"smiles": "Cc1ncc(CO)c(/C=N/Nc2ccccc2)c1O", "inhibition": "13% (inactive)"}, {"smiles": "S=C(NCCc1c[nH]c2ccccc12)Nc1ccc(Cl)c(Cl)c1", "inhibition": "49% (inactive)"}, {"smiles": "O=C1NC(=Nc2ccc(O)cc2)S/C1=C\\c1ccc([N+](=O)[O-])cc1", "inhibition": "4% (inactive)"}, {"smiles": "COC(=O)CN1C(=O)c2cccc3cccc(c23)C1=O", "inhibition": "7% (inactive)"}, {"smiles": "O=C1NC(=S)N(c2ccc(Cl)cc2)C(=O)/C1=C/c1ccc(-c2ccc(F)cc2)o1", "inhibition": "25% (inactive)"}, {"smiles": "CC(=O)Oc1ccc(C(=O)Nc2cccc(C(=O)O)c2C)cc1", "inhibition": "55% (active)"}, {"smiles": "Cc1ccc(/C=C2\\SC(=Nc3ccc(F)cc3)NC2=O)o1", "inhibition": "26% (inactive)"}, {"smiles": "COc1ccc(Cc2nc3ccccc3c(=O)n2/N=C/c2c[nH]c3ccccc23)cc1OC", "inhibition": "52% (active)"}, {"smiles": "Cc1ccc2nc(-c3ccc(NC(=S)NC(=O)c4ccc(C)c(C)c4)cc3)oc2c1", "inhibition": "18% (inactive)"}, {"smiles": "Cc1ccc(SCC(=O)N2CCCC2)cc1", "inhibition": "6% (inactive)"}, {"smiles": "O=C(Nc1ccc(S(=O)(=O)Nc2ncccn2)cc1)c1cccnc1", "inhibition": "8% (inactive)"}, {"smiles": "Cc1cccc(C)c1NC(=O)c1ccc(N(C)S(=O)(=O)c2ccccc2)cc1", "inhibition": "57% (active)"}, {"smiles": "CCSc1nnc(NC(=O)COc2ccc(Cl)cc2Cl)s1", "inhibition": "22% (inactive)"}, {"smiles": "Cc1ccc(/C(O)=C/c2nc3ccccc3oc2=O)o1", "inhibition": "54% (active)"}, {"smiles": "COc1ccc(CN(CCC(c2ccccc2OC)C2CCOC(C)(C)C2)C(C)=O)cc1", "note": "(centres undefined)", "inhibition": "17% (inactive)"}, {"smiles": "COc1ccc(CC(=O)N/N=C/c2ccc(-c3cc(Cl)ccc3C)o2)cc1", "inhibition": "74% (active)"}, {"smiles": "C=CCc1cccc2cc(C(=O)NNC(=O)CC#N)c(=O)oc12", "inhibition": "54% (active)"}, {"smiles": "COc1cc(NC(=O)c2ccc(C(C)(C)C)cc2)ccc1NC(=O)c1cc2ccccc2o1", "inhibition": "7% (inactive)"}, {"smiles": "Cc1cc(/C=C(\\C#N)C(=O)Nc2ccccc2)c(C)n1-c1sc2c(c1C#N)CCCC2", "inhibition": "15% (inactive)"}, {"smiles": "COc1ccc2c(c1OC)C(=O)OC2Nc1cccc([N+](=O)[O-])c1", "note": "(centres undefined)", "inhibition": "1% (inactive)"}, {"smiles": "COc1cc(NC(=O)C(F)(F)F)c(Cl)cc1NC(=O)c1ccccc1", "inhibition": "0% (inactive)"}, {"smiles": "COC(=O)C(=Cc1cc(Br)c(OCc2ccc([N+](=O)[O-])cc2)c(OC)c1)C(=O)OC", "inhibition": "12% (inactive)"}, {"smiles": "CCC1CCCCN1S(=O)(=O)c1ccc(Cl)c([N+](=O)[O-])c1", "note": "(centres undefined)", "inhibition": "12% (inactive)"}, {"smiles": "CC(C)COc1ccc(C(=O)Nc2ccc(-c3nc4ccccc4o3)cc2)cc1", "inhibition": "64% (active)"}, {"smiles": "O=C(Cc1ccccc1)Nc1ccc(C(=O)Nc2ccc(Cl)cc2Cl)cc1", "inhibition": "59% (active)"}, {"smiles": "COc1ccc(-n2nc3ccc(NC(=O)/C=C/c4ccco4)cc3n2)cc1", "inhibition": "48% (inactive)"}, {"smiles": "Cc1ccc2nc(-c3ccc(NC(=O)/C=C/c4cccc([N+](=O)[O-])c4)cc3)oc2c1", "inhibition": "54% (active)"}, {"smiles": "O=C(NC(=S)Nc1cc(-c2nc3ccccc3o2)ccc1Cl)c1ccccc1Br", "inhibition": "9% (inactive)"}, {"smiles": "COC(=O)C1=C(C)N(Cc2ccccc2)C(=O)/C1=C\\c1cccs1", "inhibition": "4% (inactive)"}, {"smiles": "Cc1cccc(C(=O)NC(=S)Nc2ccc(-c3nc4ccccc4s3)cc2)c1", "inhibition": "35% (inactive)"}, {"smiles": "Cc1ccc(N2NC(=O)/C(=C/c3ccc(O)c([N+](=O)[O-])c3)C2=O)cc1", "inhibition": "8% (inactive)"}, {"smiles": "NC(=O)c1c(N)sc2c1CCCCCC2", "inhibition": "20% (inactive)"}, {"smiles": "COc1cccc(N2C(=O)NC(=O)/C(=C/c3ccc(OC)c4ccccc34)C2=O)c1", "inhibition": "31% (inactive)"}, {"smiles": "CCOc1cc(CN2CCCCC2)ccc1OC", "inhibition": "19% (inactive)"}, {"smiles": "O=C1NC(=O)N(c2ccccc2)C(=O)/C1=C\\c1cccn1-c1ccc([N+](=O)[O-])cc1", "inhibition": "22% (inactive)"}, {"smiles": "CC(C)c1ccccc1OCCCN1CCCCC1", "inhibition": "56% (active)"}, {"smiles": "COc1cc(C=O)ccc1OCCOc1ccc(Cl)cc1", "inhibition": "7% (inactive)"}, {"smiles": "CC(C)OC(=O)COc1ccc2c(c1)oc(=O)c1ccccc12", "inhibition": "0% (inactive)"}, {"smiles": "O=C(Nc1ccc(-c2nc3ccccc3[nH]2)cc1)c1cc2ccccc2o1", "inhibition": "51% (active)"}, {"smiles": "CCOc1ccc(C2=NNC(=O)CC2)cc1", "inhibition": "10% (inactive)"}, {"smiles": "Cc1ccc2nc(-c3ccc(Cl)c(NC(=S)NC(=O)c4ccccc4C)c3)oc2c1", "inhibition": "42% (inactive)"}, {"smiles": "S=C(Nc1cccc2ccccc12)N1CCN(C(c2ccccc2)c2ccccc2)CC1", "inhibition": "5% (inactive)"}, {"smiles": "O=C(Nc1ccc(Cl)cc1)O/N=C\\c1ccc(Br)cc1", "inhibition": "29% (inactive)"}, {"smiles": "CN1C(=O)S/C(=C/c2cccn2-c2ccc(Cl)cc2)C1=O", "inhibition": "44% (inactive)"}, {"smiles": "CCOc1ccccc1OCCOCCOc1c(C)cc(C)cc1Cl", "inhibition": "33% (inactive)"}, {"smiles": "O=C(O)c1ccc(N2C(=O)CC(N3CCN(Cc4ccc5c(c4)OCO5)CC3)C2=O)cc1", "note": "(centres undefined)", "inhibition": "12% (inactive)"}, {"smiles": "O=C(CN1CCSCC1)N/N=C/c1ccc(-c2ccccc2)cc1", "inhibition": "7% (inactive)"}, {"smiles": "COc1cc(/C=C2\\SC(=S)N(CCCCCCCCCCC(=O)O)C2=O)ccc1O", "inhibition": "23% (inactive)"}, {"smiles": "CCc1c(C)sc(NC(=O)C2CCCCC2C(=O)O)c1C(N)=O", "note": "(centres undefined)", "inhibition": "48% (inactive)"}, {"smiles": "O=C(Nc1ccc2c(c1)C(=O)c1ccccc1C2=O)c1ccccc1", "inhibition": "15% (inactive)"}, {"smiles": "COc1ccc(/C=N/NC(=O)CN2CCSCC2)c(C)c1C", "inhibition": "7% (inactive)"}, {"smiles": "O=[N+]([O-])c1ccc(OCCCN2CCCCC2)cc1", "inhibition": "0% (inactive)"}]}]}
